Screening data: PubChem BioAssay, National Center for Advancing Translational Sciences (NCATS)
D2 PAM-1: potentiates the human D2 dopamine receptor allosterically; P14416; DiscoveRx D2 beta-arrestin cells, luminescence, 90 min; 100% = 57 uM dopamine signal; potentiation, % (concentration not given with the values); 0.23% of 360,000 active; in the data active = potentiation above about 50%
Target sequence (P14416 whole entry, looked up): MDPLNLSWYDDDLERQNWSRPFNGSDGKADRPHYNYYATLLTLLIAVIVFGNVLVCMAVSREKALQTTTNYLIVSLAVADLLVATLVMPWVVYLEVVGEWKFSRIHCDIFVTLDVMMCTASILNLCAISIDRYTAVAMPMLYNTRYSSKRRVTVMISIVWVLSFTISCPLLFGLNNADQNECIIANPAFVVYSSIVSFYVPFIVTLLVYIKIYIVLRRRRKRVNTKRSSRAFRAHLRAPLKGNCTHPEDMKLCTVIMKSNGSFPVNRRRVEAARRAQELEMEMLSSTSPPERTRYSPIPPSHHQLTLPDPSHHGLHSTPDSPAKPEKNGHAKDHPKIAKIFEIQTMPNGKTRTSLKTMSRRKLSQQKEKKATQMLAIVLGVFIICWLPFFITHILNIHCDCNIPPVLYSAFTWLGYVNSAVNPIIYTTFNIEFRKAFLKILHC
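D2 cells co-treated with compound plus 50 nM dopamine (EC20) for 90 min at 37 deg C to detect potentiation. Beta-arrestin recruitment was read as enzyme-fragment luminescence after 1 h at ambient temperature. Full response was set by 57 uM dopamine.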
D2 antagonist: D2 dopamine receptor (human) antagonism; HEK293 TREx D2 cells, calcium flux, dopamine EC80; inhibition, % at 10 µM; 2% of 340,000 active; AID 485344; in the data active = inhibition above about 30%; inactive = below that, where a call was filed
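Dopamine at EC80 is the agonist stimulus; test compounds precede it by 180 s. Calcium flux read kinetically in a force-coupled, inducible HEK293 T-REx D2 cell line.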
D2 PAM-2: positively modulates the human D2 dopamine receptor allosterically; P14416; HEK293 T-REx D2, calcium flux, EC20 dopamine potentiation; potentiation, % at 10 µM; 0.34% of 340,000 active; AID 485347;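 active = potentiation over 3 SD above the plate norm, cut at about 30% in these data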
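Tetracycline-induced Hek293 Trex D2 cells, force-coupled to calcium, loaded with no-wash calcium dye. Compound added with 180 s kinetic read for agonism, then EC20 dopamine and a further 180 s read for potentiation.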
D2 ag-1: activates the human D2 dopamine receptor. P14416. DiscoveRx PathHunter D2 beta-arrestin, luminescence, 90 min; 100% = 57 uM dopamine signal. activation, % (test concentration not listed). 0.084% of 360,000 active. AID 624465; in the data active = activation above about 40%
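DiscoveRx PathHunter D2 beta-arrestin cells (2,100/well) attached overnight, then compound-stimulated 90 min at 37 C in HBSS/10 mM HEPES/0.1% Tween-20 buffer; beta-galactosidase complementation read by luminescence after 1 h at ambient temperature. Dopamine 57 uM final (EC100) as control.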
D2 ag-2: agonists of human D2 dopamine receptor; P14416; HEK293 T-REx D2 cells, calcium flux agonist mode; activation, % at 2 µM; 0.53% of 340,000 active;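 active = activation over 3 SD above normal in the single-dose calcium agonist read, cut at about 30% in these data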
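Tetracycline-induced HEK293 T-REx cells with force-coupled D2 receptor, plated overnight at 30 C, loaded with no-wash calcium dye. After a 10 s baseline, compound was pin-added and calcium flux read kinetically for 180 s; calcium rises flagged agonists.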
Each line names hits and unclear results; the compound was inactive in the other large screens. Hits are enriched below; roughly 2.4% of the tested compounds scored in any of these assays.

COc1cc(C2=NOC(C(=O)Nc3ccc(C)cc3)C2)cc(OC)c1OC (configuration not stated)	D2 antagonist 57
Cc1cccc(NC(=O)C(Cc2ccccc2)n2cccc2)c1C (configuration not stated)	none (no result: D2 PAM-1, D2 antagonist, D2 ag-1, D2 ag-2)
COc1ccc(-n2nc(C(=O)N3CCN(c4ccc(F)cc4)CC3)c3ccccc3c2=O)c(OC)c1	D2 antagonist 34.4
CC1(C(=O)OCC(=O)NC(=O)NCc2ccccc2)CC1(Cl)Cl (configuration not stated)	D2 antagonist 31.3
COc1ccc(NC(=O)C2CC(=O)N(Cc3ccc(C)cc3)C2)cc1S(=O)(=O)N1CCCCC1 (configuration not stated)	D2 antagonist 43
CC1CCCC(C)N1C(=O)Cn1cc(/C=C2/C(=O)Nc3ccccc32)c2ccccc21 (configuration not stated)	D2 antagonist 32.3
COc1ccc(NC(=O)NCCN2CCN(c3cc(OC)ccc3OC)CC2)cc1	none
O=C(CSc1ncc2c(n1)-c1ccccc1N(Cc1ccc(F)cc1)S2(=O)=O)c1ccc(Cl)cc1	none (no result: D2 PAM-1, D2 antagonist, D2 ag-1)
Cc1cccc(COc2ccc(/C=C3/C(=O)N(C)C(=S)N3C)cc2)c1	D2 antagonist 31
CN1CCN(c2oc(-c3ccccc3Cl)nc2S(=O)(=O)c2ccccc2)CC1	D2 antagonist 79
COc1cc(C)ccc1OCCSc1nc2ccc(NC(C)=O)cc2s1	none (no result: D2 PAM-1, D2 antagonist, D2 ag-1)
COCCNC(=O)c1nn(-c2ccc(Cl)cc2)nc1CO	none (no result: D2 PAM-1, D2 antagonist, D2 ag-1, D2 ag-2)
CN1CCc2ccccc2Cc2[nH]c3ccccc3c2CC1	D2 antagonist 72
O=C(CN1CCC(O)(c2cccc(F)c2)CC1)NCCc1c[nH]c2ccccc12	D2 antagonist 45
Cc1ccc(CC(=O)Nc2ccc(F)c([N+](=O)[O-])c2)cc1C	D2 antagonist 42
Cc1cccc(NC(=O)COC(=O)c2cccc3c2C(=O)c2ccccc2C3=O)c1C	D2 PAM-1 89.7, D2 ag-1 inconclusive
COCc1c(C(=O)NC2CCCCCC2)oc2ccccc12	D2 ag-1 inconclusive, D2 ag-2 31
CSCC(C)N1CCC(n2nccc2NC(=O)c2ccc3c(c2)OCO3)CC1 (configuration not stated)	D2 antagonist 58.3
Cc1nn(C)c2c1c(C(F)(F)F)cc(=O)n2CC(=O)NCc1ccccc1Cl	none (no result: D2 PAM-1, D2 antagonist, D2 ag-1)
O=C(CSCc1ccc([N+](=O)[O-])cc1)NN=C1CCCCCC1	D2 PAM-2 35.4
CC(NC(=O)CSc1n[nH]c(-c2ccccc2Cl)n1)c1nc2ccccc2n1C (configuration not stated)	none (no result: D2 PAM-1, D2 antagonist, D2 ag-1)
CCc1ccc(CN(Cc2ccco2)c2cnc(S(C)(=O)=O)nc2C(=O)Nc2cccc(C)c2)cc1	none (no result: D2 PAM-1, D2 antagonist, D2 ag-1)
CC(NC(=O)COc1cccnc1[N+](=O)[O-])c1ccc(F)cc1 (configuration not stated)	D2 PAM-2 34.4
CN(C)CCOC(c1ccccc1)c1ccccc1	none
CCOC(=O)C1(Cc2ccccc2C)CCCN(C(=O)c2ccccn2)C1 (configuration not stated)	none
CC(=O)c1cccc(CN2CCN(CCc3ccccc3)C(CCO)C2)c1 (configuration not stated)	D2 antagonist 34
Cc1nc(-c2ccc(Cl)cc2)sc1CCNC(=O)C(=O)Nc1ccc2c(c1)OCO2	none (no result: D2 PAM-1, D2 antagonist, D2 ag-1)
Cc1cc(-c2ccc(C)c(S(=O)(=O)NCCCN3CCCCCC3)c2)on1	D2 antagonist 34
Cc1ccc(S(=O)(=O)N(C)C)cc1NC(=O)Nc1ccccc1F	D2 antagonist 64
Cc1ccc(/C=N/n2cnc3sc(C)c(C)c3c2=O)o1	D2 PAM-2 47
COc1ccc(NC(=O)CSc2ccccn2)c([N+](=O)[O-])c1	D2 antagonist 31.3
COc1ccc(C(=O)c2sc3nc(C)cc(-c4cccs4)c3c2N)cc1	none
O=C(NC(=S)N1CCN(c2ccc([N+](=O)[O-])cc2)CC1)c1ccccc1	D2 antagonist 31.0
COC(=O)CSc1nc2ccccc2nc1SCC(=O)OC	D2 PAM-2 31
CN1CCN(Cc2cccc(Oc3ccccc3)c2)CC1	none
CCOc1ccc(N(CC(=O)Nc2cc(C)cc(C)c2)S(C)(=O)=O)cc1	D2 antagonist 41
COc1ccc(OC)c(NC(=O)C(=O)NNC(=O)c2cccs2)c1	D2 antagonist 38
Cc1ccc(-n2cccn2)c(CN2CCCC(C(=O)c3sccc3C)C2)c1 (configuration not stated)	D2 antagonist 73
COc1cc(CNc2ncc(-c3ccc(Br)cc3)n2C)cc(OC)c1OC	none
CCC(=O)Nc1ccc(CC)cc1-c1nc2ccccc2n(CC(=O)Nc2ccccc2C)c1=O	none (no result: D2 PAM-1, D2 antagonist, D2 ag-1)
Cc1ccc(C(=O)c2cn(Cc3ccc(F)cc3)c3nc(C)ccc3c2=O)cc1	none (no result: D2 PAM-1, D2 antagonist, D2 PAM-2, D2 ag-1)
